Measurements as given in the supplement of paper PMC11417369.
Over roughly 25,000 sequences, “ln(normalized median fluorescence intensity)” has its median near 6.7; the highest 2% begin near 10. For the sample, the highest values were picked, then their nearest neighbours and some sequences at random.

Test system: PfHDP1 homeodomain (GST-tagged)
Experiment: gcPBM binding intensity (ln(normalized median fluorescence intensity)); higher = stronger DNA binding
Outline: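 Each value is the highest Masliner-normalised natural-log median intensity across replicate spots of either orientation of a probe. The probes were primer-extended double-stranded 36-bp intergenic genomic sequences on an Agilent 4 × 180k array, alongside negative controls, exposed for 1 h to GST-tagged P. falciparum DNA-binding domains expressed in E. coli. Bound protein was picked up with Alexa488 anti-GST antibody and scanned at 488 nm.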

Sequence | gcPBM binding intensity (ln)
ATTCATTTACCAATGGTGCAATATATTTTTATAATG | 10.3
GTAAAGGCTATATATGTGCACATTTTTTTTTTTTTT [GTGCAC_site9925] | 10.9
GATAATGAATGATGCACACTAAAAATATTCTACAAC [CACACA_site3622] | 8.94
TATACATATGAAAATACACACATACATACAGATATA [CACACA_site5002] | 6.64
AAACGAGAACATAATAAATACATAAATAAATAAATA [GTGCAC_negctrl_site433] | 6.43
ATAATTATTCTTATGGTGCACTGAATATACATGTTG [GTGCAC_site9760] | 9.5
AAATACTGTAAAAAAGCATGCCACTAATAATAATTA [TGCATGCA_site759] | 6.33
GTCTCCTTTATTTTTGGTACAGATAAGATAAAAGGA [XGTACX_site1591] | 6.46
TATTCTAATTTTTAAACACACAAATATAAATAAGTA [CACACA_site3149] | 6.35
AGAGGTAGAGAGAAAACATGCATAATGATTTTCATA [TGCATGCA_site958] | 6.1
ATGATATACTTGAGTGTGCACAAACTATTACTTACA | 11
TAAGTGCATGAGATATGTACATATATAAAATATATA [XGTACX_site3294] | 9.2
CATTATAAAAAATAAAAAAGAAATAATTGTATATGC [CACACA_negctrl_site478] | 6.62
GAACATTTATTGTGTGTGCACAATTCTTTTTTAACC [GTGCAC_site9697] | 10.2
TATATGCCTATAAGAAGTACTGTGTAATGTAATATA [XGTACX_site8089] | 6.67
CACTTTTTTTAAATGTGTACGTATATGAAAATATCA [XGTACX_site4854] | 6.38
AACCATAAATAATTATGTACTAAAAAAAATATATAT [XGTACX_site3415] | 6.7
ATAAAAATCAAAAAAAATACATAATAGTAATAATAA [GTGCAC_negctrl_site481] | 6.42
ATTATATATATGTGCACACAAAAGATATATATATAT [CACACA_site5205] | 11.1
GAATAAATATTAAATGTGCACTTGAATAGATGTAAA | 9.88
AATAAAATGGAATACGGTACACATAATCCTAAAATG [XGTACX_site926] | 6.4
AAAAAAAAAAAAAAGAGTACACAGACGTTCAAAGGT [XGTACX_site7566] | 6.85
ATATATCTACAAATATGTACACACACACATATATAT [XGTACX_site1075] | 6.9
AATGTATTAAAATTACGTACATATGCACATTTTATA [XGTACX_site5046] | 8.53
ACTTTTTTGAACAACGTGCACGTATTCATAACAAAA | 10.6
ATAAAAAAATAAAACACACACATATAGATTATAGAT [CACACA_site7343] | 7
